Laboratory results reported in PubChem BioAssay AID1457 (National Center for Advancing Translational Sciences (NCATS), 2008).
About 730 (0.35%) of roughly 210,000 compounds were called active. Another 1% or so got no clear call; they are omitted. What follows is part of a selection rich in actives, with near analogues and random picks from the rest. A number with no mark means an inactive call. The call rests on the fitted dose curve; in most records, active means well fitted inhibition curve with a large enough effect; inconclusive means small, poorly fitted or top-dose-only effect; inactive means no such curve, though single readings can be large or run the other way.

Assay: qHTS Assay for Identifying the Cell-Membrane Permeable IMPase Inhibitors: Potentiation with Lithium;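 further: IP1 builds up when IMPase is blocked and the TR-FRET signal falls; nearly all actives have a fitted effect of over 50% in size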;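 on activity, negative = IMPase inhibition: plate controls were basal vehicle for no effect and high inhibitor control for full effect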
Settings: CHO-M1 cells, IP1 TR-FRET (IP-One), carbachol + lithium; series mostly up to 59.4 µM; activity, negative = IMPase inhibition: at the top concentration
Source text: NIH Chemical Genomics Center [NCGC]
NIH Molecular Libraries Probe Production centers Network [MLPCN]
Assay Submitter (PI): Wei Zheng
Lithium has been widely used for the treatment of bipolar disorder. But lithium has a narrow therapeutic index and it can cause side effects such as thirst, weight gain, tremor, polyuria and memory problems. Although the mechanism for lithium action in treatment of bipolar disorder is still not fully understood, inhibition of inositol monophosphatase (IMPase) and the subsequent depletion of the inositol pool in living cells have been implicated as the primary therapeutic benefit of lithium therapy. Therefore, a selective IMPase inhibitor with reduced side effects might be a good drug candidate to replace lithium for the treatment of bipolar disorder. Several IMPase inhibitors have been discovered previously. However, they are not suitable for therapeutic use because of their poor cell membrane penetrability or oral bioavailability; the development of new cell-permeable IMPase inhibitors is needed.
IMPase catalyzes the hydrolysis of inositol-1-phosphate (IP1) to release free inositol. Binding of an agonist to a Gq coupled GPCR results in the activation of PLC, which hydrolyzes the PIP2 to form inositol-1,4,5-trisphosphate (IP3) and diacyl glycerol (DAG). While DAG activates protein kinase C (PKC), IP3 triggers the elevation of intracellular free Ca2+. The IP3 is very rapidly inactivated by hydrolysis to IP2, IP1 and then inositol by a series of enzymes including IMPase. Free inositols are used for synthesis of PI and thus start another inositol cycle.
To identify new cell-permeable IMPase inhibitors, we developed a cell-based IMPase assay in which the cytosolic IP1 is measured by a time-resolved fluorescence resonance energy transfer (TR-FRET) assay. In this assay, an IP1 specific antibody is used to detect the labeled IP1 tracer. When the cell lysate contains the elevated IP1 due to the inhibition of IMPase, the TR-FRET between the labeled antibody and IP1 tracer is disrupted resulting in a reduction in the total signal. Since the TR-FRET is used, this cell-based assay is a homogenous assay without cell wash and medium change that is suitable for assay miniaturization and HTS. In this particular assay, a small amount of lithium is added to potentiate the response of weak activators.
NCGC Assay Protocol Summary:
A Chinese hamster ovary (CHO) cell line stably expressing the M1 receptor (CHO-M1) was obtained from ATCC and maintained in F-12 Kaighn's media (Invitrogen, Carlsbad, CA) supplemented with 10 % FBS, 100 units/ml penicillin, 100 ug/ml streptomycin and 250 ug/ml geneticin at 37C, 5% CO2 in a humidified atmosphere. Before the assay, aliquots of cells were frozen and stored at -135C. The assay was performed in 1536-well format. Data are reported for both the ratio of the two emission wavelengths, and also for the component 'donor' channel, Em2=620. […] AC50 values were determined from concentration-response data modeled with the standard Hill equation.
(1) Frozen CHO-M1 cells were thaw, washed once with fresh media and resuspended in F12K media containing 10% FBS, 100 units/ml penicillin and 100 ug/ml streptomycin. Cells were plated at 4ul/well (2000 cells) in white, tissue culture treated 1536-well plates, and then cultured at 37C, 5 % CO2 for 16 to 30 hours.
(2) Add 23 nl/well of compound in DMSO solution. The final titration for each compound was between 0.6 nM and 46 uM.
(4) Incubation at 37C, 5 % CO2 for 30 min.
(5) Add 1 ul/well of d2-conjugated IP1 (d2-IP1) and 1 ul/well of Eu+ cryptate conjugated anti-IP1 antibody (Eu+-Ab) prepared in the cell lysis buffer, both from the IP-One kit (Cisbio, MA).
(6) Incubate at room temperature for 10 minutes.
(7) Detect the assay plate (Ex = 320, Em1 =665 and Em2 620) in a ViewLux plate reader.
Potency means the concentration at half of the fitted maximal effect.

Row | SMILES | activity, negative = IMPase inhibition | Potency
1 | CCOC(=O)Cn1c(N)c(C(=O)OC)sc1=S | -4.7% [at 38.3 µM] | 
2 | CCOC(=O)C1=NO[C@@]2(C=C(Br)C(=O)[C@H]3O[C@H]32)C1 | 15.8% | 
3 | COc1cccc(Cn2c(=O)c(-c3cc(F)cc(F)c3)nc3cnc(OC)nc32)c1 | 0.937% | 
4 | CC(=O)[C@H](C(c1ccccc1)N1CCOCC1)N1CCOCC1 (stereo partly specified) | -10.4% | 
5 | COc1ccc(-c2nc3cnc(OC)nc3n(Cc3ccc(F)cc3)c2=O)cc1 |  | 5.62 µM (active)
6 | COc1cccc(Cn2c(=O)c(C)nc3cnc(Oc4ccccc4)nc32)c1 | 18.7% | 
7 | CCCCC/C=C\C/C=C\C/C=C\CCCCCCC(N)=O | 7.82% | 
8 | COC(=O)C1=C(C(=O)OC)[C@@H]2N(Cc3ccccc3)c3ccccc3[C@@]23C[C@@H](C(=O)OC)N(S(=O)(=O)c2ccc(C(F)(F)F)cc2)C3=N1 | 9.75% | 
9 | O=C(CSc1nc(C2CC2)nc2ccccc12)Nc1ccc2c(c1)OCCO2 | 18.1% [at 38.3 µM] | 
10 | C/C=C(\C)C(=O)OC1C(OC(=O)C2(C)OC2C)c2cc3ccc(=O)oc3cc2OC1(C)C (stereo unspecified) | 4.87% | 
11 | COC/C=C/C1=CC2=CC(=O)C(C)(OC(=O)CCC(=O)OC)C(=O)C2=CO1 (stereo unspecified) | 0.633% | 
12 | CC[C@H](C)[C@@H](NC(=O)O[C@@H]1C(=O)c2cc(OC)ccc2O[C@H]1c1cccc(OC)c1)C(=O)OC | 18.9% | 
13 | CCOC(=O)c1c(C)[nH]c(=S)c(C#N)c1-c1ccccc1 |  | 12.6 µM (active)
14 | S=C(NCCCc1cnc[nH]1)NCCCN(Cc1ccc(Cl)c(Cl)c1)c1ccc(Br)cn1 | 2.14% | 
15 | CCOC(=O)c1c(-c2ccc(C)cc2C)csc1NC(=O)CSc1nnnn1C | 9.77% [at 38.3 µM] | 
16 | NC(=O)c1sc(-c2ccsc2)cc1N | -15.1% | 
17 | Brc1ccc(C2=NCCC(c3ccccc3)O2)cc1 (stereo unspecified) | 4.94% | 
18 | Cc1cc(NCc2ccco2)n2c(nc3ccccc32)c1C#N | 20.5% [at 38.3 µM] | 
19 | Cc1ccc2nc(-c3ccccn3)cc(C(=O)Nc3ccc4c(c3)OCO4)c2c1 | 4.54% | 
20 | CN(C)[C@@H]1C(=O)C(C(N)=O)=C(O)[C@@]2(O)C(=O)C3=C(O)c4c(O)ccc(Cl)c4[C@@H](O)[C@H]3C[C@@H]12 |  | 3.98 µM (active)
21 | C=CC(C1=CC(=O)C=CC1=O)c1ccc(O)cc1 (stereo unspecified) | 38.9% | 

Row | SMILES | activity, negative = IMPase inhibition | Potency
22 | CN(C)c1nc(-c2cccnc2)nc(-c2ccc(Cl)cc2)c1C#N |  | 7.94 µM (active)
23 | O=C(NCc1ccco1)O[C@@H]1C(=O)c2cc(Br)ccc2O[C@H]1c1ccc2c(c1)OCO2 | 7.71% | 
24 | Cc1ccccc1-c1ccc(C(=O)O)s1 | -28.1% | 
25 | CCN1C(=O)N[C@@H](c2ccccc2)C(C(=O)OC)=C1C | -7.94% | 
26 | CCOC(=O)c1c(C)[nH]c2c1-c1ccccc1C(=O)C2=O | 12.6% | 
27 | COC(=O)c1sc2[nH]c(=S)n(N)c(=O)c2c1C |  | 10 µM (active)
28 | COC1(C2=NCCN2)COc2ccccc2O1 (stereo unspecified) | 5.3% | 
29 | Cc1ccc(-c2cccc([C@H]3[C@@H]4C=CC[C@@H](C)[C@@H]4C(=O)N3Cc3ccccc3)c2)cc1 | 10% | 
30 | O=C(O)C[C@@H]1NC(=O)[C@H](Cc2ccccc2)NC1=O | -10.9% | 
31 | CC(=O)/C(C)=N/O | -3.22% | 
32 | C[C@H]1Cc2c(COc3ccccc3)nc3c(c2CO1)CN(C(=O)NCc1ccco1)CC3 | -2.19% | 
33 | COc1ccc2c(c1)O[C@@H](c1ccc3c(c1)OCO3)[C@H](OC(=O)NCCc1ccc(OC)c(OC)c1)C2=O | -14.2% | 
34 | CCCCCCCC[C@@H](O)/C=C/C=C/C=C\[C@@H](O)CCCC(=O)O | 6.73% | 
35 | CC1=C(/C=C/C(C)=C/C=C/C(C)=C/C=C/C=C(C)/C=C/C=C(C)/C=C/C(=O)[C@]2(C)C[C@@H](O)CC2(C)C)C(C)(C)C[C@H](O)C1 | -2.06% | 
36 | CC(C)[C@@H]1NC(=O)[C@H](Cc2ccccc2)NC(=O)[C@@H](CC(=O)O)NC(=O)CNC(=O)[C@H](CCCNC(=N)N)NC1=O | 7.05% | 
37 | CC(=O)c1sc2nc(SCC(=O)N3CCCCC3)[nH]c(=O)c2c1C |  | 11.2 µM (active)
38 | COc1cccc([C@@H]2Oc3ccc(Br)cc3C(=O)[C@H]2OC(=O)NCCc2ccc(OC)c(OC)c2)c1 | 10.1% | 
39 | CC(N)(C(=O)O)c1ccc(-c2nn[nH]n2)cc1 (stereo unspecified) | -8.09% | 
40 | Cc1ccc(-c2cc(C(=O)NCc3cn(C)nc3C)c3cc(Br)ccc3n2)cc1 | -14.7% | 
41 | COc1ccc(-c2c(C)cc3oc(=O)cc(-c4ccccc4)c3c2C)cc1C=O | 2.81% | 
42 | COC(=O)CSc1nc(C2CC2)nc2ccccc12 | 3.22% [at 38.3 µM] | 

Row | SMILES | activity, negative = IMPase inhibition | Potency
43 | Cn1c(-c2ccco2)nc2cc3ccccc3cc21 | -7.17% [at 38.3 µM] | 
44 | CCOC(=O)c1c(NC(=O)CSc2nnc(Cc3csc(N)n3)n2C)sc(C)c1C | 36% [at 38.3 µM] | 
45 | Cc1sc2ncnc(Sc3nc4ccccc4s3)c2c1C |  | 14.1 µM (active)
46 | Cc1ccc2nc(-c3ccncc3)cc(C(=O)Nc3ccc(OC(F)F)cc3)c2c1 | 16.8% | 
47 | COC(=O)c1sc(=S)n(-c2ccccc2)c1N | 25.7% [at 38.3 µM] | 
48 | O=C(NCc1cccs1)c1cc(-c2ccccn2)nc2ccc(Br)cc12 |  | 6.31 µM (active)
49 | CCOC(=O)c1c(C)nc(-c2ccccc2)nc1NC(=O)C(C)C | 2.09% [at 38.3 µM] | 
50 | COc1cc(OC)c2c(-c3cccc(-c4cccc(N)c4)c3)cc(=O)oc2c1 | 16.6% | 
51 | O=C(NCc1ccccn1)c1cc(Br)ccc1Cl | 5.27% | 
52 | COC(=O)C1=C(C(=O)OC)[C@@H]2N(C)c3ccccc3[C@@]23C[C@@H](C(=O)OC)N(S(=O)(=O)c2ccc(Br)cc2)C3=N1 | 2.46% | 
53 | COc1cccc(Cn2c(=O)c(-c3ccccc3)nc3cnc(OC)nc32)c1 | 24.5% | 
54 | Cc1cc2oc(=O)cc(-c3ccccc3)c2c(C)c1/C=C/c1ccc(F)cc1 | -7.25% | 
55 | C/C=C(\C)C(=O)O[C@H]1CC(C)=C2C(=O)C=C(C)C2[C@@H]2OC(=O)[C@@](C)(OC(=O)C=C(C)C)C21 (stereo partly specified) | -1.2% | 
56 | NNc1nnc(NN)c2ccccc12 | 11.6% | 
57 | Cc1ccc(NC(=O)O[C@@H]2C(=O)c3cc(Br)ccc3O[C@H]2c2ccc3c(c2)OCO3)cc1Br | 9.18% | 
58 | COc1cccc([C@@H]2Oc3ccc(Br)cc3C(=O)[C@H]2OC(=O)NCc2ccc3c(c2)OCO3)c1 | 9.58% | 
59 | C=C1O[C@@](CO)(n2cnc3c(N)ncnc32)[C@H](O)[C@@H]1O | -2.98% | 
60 | COc1ccc(-c2nc3cnc(N(C)C)nc3n(Cc3cccs3)c2=O)cc1 | 1.78% | 
61 | CC(=O)Nc1cc2ccc(OC(C)=O)cc2oc1=O |  | 8.91 µM (active)
